Data on 40 compounds can be found in PubChem BioAssay (NCI).

Structures are written as SMILES. Compounds without any hit were thinned out: in the full panel of roughly 79,000, 15% have a hit. Active and inactive are the calls of the source. No stated cut-off is given here; in the data, active means growth inhibition above about 70%; inactive means the rest. Where a SMILES comes first, the peptide text is derived from it. Bridges are numbered along the chain shown (N, C = ends). [ ]: non-standard residue; d: D form. The star is where a group is joined. Cbz = O=C(OCc1ccccc1)*; Aib = CC(C)(N)C(=O)O; OBn = c1ccc(CO*)cc1; βAla = NCCC(=O)O

A short description of the assay: NCI Yeast Anticancer Drug Screen. Data for the bub3 strain (AID 167). Conditions: S. cerevisiae bub3 mutant strain, at 50.0 µM, active compounds read high. The gist of the method: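 Growth of a checkpoint-deficient yeast mutant is measured after compound exposure. Values represent inhibition relative to vehicle.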
For the compound `CCOC(=O)C(C#N)=C1c2ccccc2Oc2ccccc21`, the growth inhibition is 6.95% (inactive).

Turning to `COC(=O)C[CH2][Ge]([CH3])([CH3])[S]c1ccccc1`, the growth inhibition is 15.4% (inactive).

On to `CN(C1c2ccccc2Oc2ccccc21)S(=O)(=O)c1ccc([N+](=O)[O-])cc1`, for which the growth inhibition was 3.35% (inactive).

On to `Nc1cccc2sccc12`, for which the growth inhibition is 11.9% (inactive).

For `Cc1ccc(OC(=O)c2cccs2)cc1`, the growth inhibition is 22% (inactive).

In the case of `N#CN=CN1CCN(c2ccccc2)CC1`, the growth inhibition was -5.4% (inactive).

In the case of `Cc1ccc(NC(=O)CN2CCCCC2)cc1`, the growth inhibition was -0.9% (inactive).

Consider `COc1ccc(-c2cc(-c3ccccc3)c(C#N)c(=O)n2C2OC(CO)C(O)C(O)C2O)cc1` (stereo not given), for which the growth inhibition is -5.6% (inactive).

For `Cc1cccc(C(O)(c2cccc(C)c2)C2(O)CCCCC2)c1`, the growth inhibition is 1% (inactive).

For `COC(=O)c1ccccc1-n1c(-c2ccc([N+](=O)[O-])cc2)csc1=NC(=O)c1cccc([N+](=O)[O-])c1`, the growth inhibition was -1.15% (inactive).

`Cc1ccc(S(=O)(=O)NC(=O)NCc2cccc(Cl)c2)cc1`: the growth inhibition was 13.9% (inactive).

Regarding `COC1OC(COS(C)(=O)=O)C2OC(C)(C)OC12` (stereo not given), the growth inhibition was -9.3% (inactive).

For `N#CC(c1ccccc1)N(CCCCCCN(C(=O)c1ccccc1)C(C#N)c1ccccc1)C(=O)c1ccccc1` (stereo not given), the growth inhibition was 40.4% (inactive).

In the case of `CC1(C)C(C(=O)/C=C2\Nc3ccccc3C2(C)C)=Nc2ccccc21`, the growth inhibition is -29.4% (inactive).

In the case of `O=S(=O)(c1ccccc1)N1CN(S(=O)(=O)c2ccccc2)CN(S(=O)(=O)c2ccccc2)C1`, the growth inhibition is 17.9% (inactive).

Turning to `CCCCC1=CC1(C#N)[N+](=O)[O-]` (stereo not given), the growth inhibition was 17.3% (inactive).

Regarding `CC1(C)NC(=O)C(NC(=O)C(CC(=O)OCc2ccccc2)NC(=O)OCc2ccccc2)CCCCNC(=O)CCNC1=O` (stereo not given) (Cbz-D(OBn)K[Aib][βAla]; lactam 2-C; configuration not given here), the growth inhibition was -2.35% (inactive).

Regarding `CC(=O)c1ccc2c(c1)-c1ccccc1C(=O)C2=O`, the growth inhibition was -15.3% (inactive).

Take `Cn1c(=O)nc2n(C)c3ccccc3cc-2c1=O`: the growth inhibition is -12.7% (inactive).

As to `COc1cc2c(cc1OC)C(=O)N(c1ccc(O)cc1)C2=O`, the growth inhibition was 12.3% (inactive).

In the case of `O=C(NNc1ccccc1)NNc1ccccc1` (tested in a mixture with another compound), the growth inhibition was -12.2% (inactive).

Take `C/C(=N/NC(=O)CC#N)c1ccccc1`: the growth inhibition was 27.7% (inactive).

For `Cc1cc(C)n(-c2ccc([N+](=O)[O-])cn2)n1`, the growth inhibition is 9.85% (inactive).

With `CC(C(=O)c1ccncc1)c1ccccn1` (stereo not given), the growth inhibition was -12.9% (inactive).

As for `CCSc1ccc2c3c(cccc13)C(=O)N(CCc1ccccn1)C2=O`, the growth inhibition was 6.2% (inactive).

Take `O=c1cc([O-])[n+](C2OC(CO)C(O)C2O)c2sccn12` (stereo not given): the growth inhibition is -2.55% (inactive).

With `CC(=O)Nc1ccc2c(c1)CCCC2`, the growth inhibition was -2.95% (inactive).

Consider `CC1(C)C([N+](C)(C)C)CS1(=O)=O` (stereo not given), for which the growth inhibition is 9.65% (inactive).

On to `CCc1cc(C(C)(C)C)cc(C(C)(C)C)c1O`, for which the growth inhibition was 21.4% (inactive).

Take `Cc1cccc(NC(=S)NCCc2ccccn2)c1`: the growth inhibition is 12.7% (inactive).

As to `COC1OC2COC(c3ccccc3)OC2C(OC(C)=O)C1OS(=O)(=O)c1ccc(C)cc1` (stereo not given), the growth inhibition is -4.65% (inactive).

`Cc1nc(N)c2c(n1)C(Cc1ccccc1)N(C(=O)c1ccccc1)C2` (stereo not given): the growth inhibition is 6.55% (inactive).

As to `COC(=O)C12OCC34C(CC5C(C)=C(O)C(=O)CC5(C)C3C(O)C1O)OC(=O)C(OC(C)=O)C24` (stereo not given), the growth inhibition is 79% (active).

In the case of `Cn1c(COC(=O)NC2CCCCC2)c(COC(=O)NC2CCCCC2)c2ccc3cc(C=O)ccc3c21`, the growth inhibition is -10.4% (inactive).

Regarding `C[Si](C)(C)Nc1ncnc2c1ncn2[Si](C)(C)C`, the growth inhibition is 2.85% (inactive).

As to `O=[N+]([O-])c1ccc(OC(=S)N2CCOCC2)cc1`, the growth inhibition was -10.2% (inactive).

As for `O=C1c2ccccc2-c2cccc(I)c21`, the growth inhibition is 0.1% (inactive).

In the case of `CCN(CC)C(=O)c1cncc(C(N)=O)c1`, the growth inhibition is 12.7% (inactive).

Consider `CSC(=S)/C(=C/Nc1ccccn1)c1ccccc1`, for which the growth inhibition was 37.8% (inactive).

`O=c1cc(-c2ccccc2)[nH]c2[nH]n(-c3ccccc3)c(=O)c12`: the growth inhibition is -9.55% (inactive).
